This is a sample that favours compounds with a hit; in the whole collection about 2.7% have one here.
RXFP1 ag: RXFP1 (human) receptor agonism. Q9HBX9. HEK293T-RXFP1 cAMP TR-FRET, 30 min; response scale: percent of porcine relaxin response, buffer zero. Potency, µM (highest dose often 57.5 µM), for the others: top-dose activation, actives largely listed as activators. 370,000 tested, 0.3% active. AID 2676; active means well fitted activation curve with a large enough effect; inconclusive means small, poorly fitted or top-dose-only effect; further: potency means the concentration at half of the fitted maximal effect; on the % scale 0 is the no-effect control and ±100 the full control effect; nearly all actives have a fitted effect of over 60% in size
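Agonist response is measured as cAMP accumulation in an RXFP1-transfected HEK293T line under PDE4 inhibition. Values are scaled between buffer-only and 29 nM porcine relaxin, and EC50s come from standard Hill equation fits.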
RXFP1 antag: RXFP1 (human) relaxin receptor antagonism; activity change, negative = inhibition, % at 57.5 µM; 350,000 tested, 0.59% active; HEK293-RXFP1, relaxin-stimulated cAMP HTRF, 30 min; active compounds read low; Q9HBX9; AID 1259400;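 active means activity change of -60% or lower, but not beyond a set lower limit; inconclusive means change between -60% and -40%, or beyond the set limit; inactive means change above -40%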; further: on the % scale 0 is the no-effect control and ±100 the full control effect
gsp antagonist: antagonists of gsp mutant (McCune-Albright syndrome). gsp-mutant cells, cAMP HTRF, 30 min. Potency, µM (highest dose often 76.9 µM), for inactives: top-dose activity change, negative = inhibition, actives largely listed as inhibitors. 340,000 tested, 0.4% active; calls by dose curve; cell line not stated here;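 further: intracellular cAMP measured with PDE inhibitor Ro 20-1724 present during compound exposure; potency means the concentration at half of the fitted maximal effect; on the % scale 0 is the no-effect control and ±100 the full control effect; nearly all actives have a fitted effect of over 65% in size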
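HTRF cAMP measurement after 30 min RT detection following 30 min, 37C compound treatment alongside […] (added as 300 uM solution) in G418-selected cells seeded at 2000/well and grown 16–24 h.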
Akt phos inh: blocks phosphorylation of Akt; AID 651550; 360,000 tested, 0.32% active; Neuro2A IGF-stimulated pAkt S473 HTRF, 20 min; active compounds read low; activity change, % for hits at 50 µM; in the data active means activity change below about -80%; inconclusive means mostly about -51% to -80%; further: on the % scale 0 is the no-effect control and ±100 the full control effect
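Neuro2A cells in DMEM with 0.5% FBS, overnight at 37 deg C, given compound at single 50 µM final, then IGF (6 nM final) for 20 min at 37 deg C. Lysed; phospho-Akt Ser473 by HTRF after 24 h, 665/615 ratio.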
ClpP mod: qHTS Assay for Activators of ClpP; ATP-dependent Clp protease proteolytic subunit (Bacillus subtilis (strain 168)), P80244; purified B. subtilis ClpP, FRET peptide cleavage, 20 min; Potency, µM (highest dose often 57.5 µM), for inactives: at the top dose activity change, negative = active; 340,000 tested, 1.9% active; AID 651965, 2013; active means well fitted falling curve with a large enough effect; inconclusive means small, poorly fitted or top-dose-only effect; inactive means no such curve, though single readings can be large or run the other way; further: potency means the concentration at half of the fitted maximal effect; the source files actives as falling curves though it sought activators and does not explain the sign; nearly all actives have a fitted effect of over 65% in size
Target sequence (P80244 whole entry, looked up): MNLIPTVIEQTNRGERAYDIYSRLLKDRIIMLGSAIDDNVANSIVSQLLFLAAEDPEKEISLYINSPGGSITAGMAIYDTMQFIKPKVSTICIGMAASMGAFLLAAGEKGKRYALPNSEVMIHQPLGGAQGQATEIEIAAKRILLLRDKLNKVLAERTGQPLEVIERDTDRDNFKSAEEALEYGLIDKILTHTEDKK
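Purified B. subtilis ClpP, 10 microg/mL final in Tris/HCl pH8 with KCl, BSA, glycerol and Tween-20, cleaved an Abz/nitrotyrosine-quenched decapeptide. Fluorescence (ex 320, em 430) was read at 0 and 20 min at room temperature. Delta was normalized to 5.8 microM ADEP and DMSO/no-enzyme controls.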
gsp agonist: gsp mutant agonism | gsp mutant cells, cAMP HTRF, 30 min | Potency, µM (titrated, usually from 76.9 µM), inactives show at the top dose activation (cAMP increase), most hits filed as activators | 340,000 tested, 0.13% active | AID 624287; active means well fitted activation curve with a large enough effect; inconclusive means small, poorly fitted or top-dose-only effect, or another doubt; inactive means no such curve, though single readings can be large or run the other way; cell line not stated here;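 further: phosphodiesterase inhibitor Ro 20-1724 added with compounds to block cAMP breakdown; potency means the concentration at half of the fitted maximal effect; nearly all actives have a fitted effect of over 60% in size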
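Cells stably selected in G418 were plated at 2000/well, grown 16-24 hr, then given compounds in DMSO with the PDE inhibitor […] (300 uM solution added) for 30 min at 37C; cAMP was read by HTRF.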
Active calls of the source: *; i = inactive; ? = inconclusive; nt = not tested or not shown; [ ] = remark or other dose.

SMILES	RXFP1 ag	RXFP1 antag	gsp antagonist	Akt phos inh	ClpP mod	gsp agonist
COC(=O)[C@H](C)NC(=O)NCc1ccc(F)cc1	-1%	-14	14%	-82%*	1%	-18%
CCN1C(=O)[C@@H]2[C@@H](c3ccc(-c4cc(C(C)=O)cs4)cc3)N3CCC[C@@]3(C(=O)OC)[C@@H]2C1=O	nt	nt	-2%	i	4%	nt
O=C(NCc1ccco1)c1cc2nc(-c3cccs3)cc(C(F)(F)F)n2n1	2%	21	1%	i	35µM*	16%
O=C(Cn1c(-c2cccs2)cc2cc(Cl)ccc21)N1CCN(c2ccccc2)CC1	6%	-6	nt	nt	25µM*	nt
CC(=O)COC(=O)c1cc(-c2ccc(C)cc2)nc2ccccc12	0%	3	?	i	4%	-6%
CCCc1nc2c3ccccc3ccn2c1Cc1ccc(OC)cc1C	nt	nt	nt	i	2%	nt
NC(=O)c1ccccc1NS(=O)(=O)c1ccc2c(c1)OCCO2	0%	4	0%	nt	25µM*	4%
COc1cccc(NC(=O)Cc2cccs2)c1	0%	-2	4%	i	-2%	3%
CC(=O)CCc1c(C)[nH]c2ccc(NC(C)=O)cc2c1=O	0%	6	3%	i	25µM*	?
Cc1ccc(OCc2nc3ccccc3n2CC(C)C)cc1	1%	1	nt	nt	0%	nt
CNc1c(Br)cc(/C=C2\C=C(C(O)c3cc(Br)c(NC)c(Br)c3)c3ccccc32)cc1Br (stereo not given)	nt	nt	nt	nt	1%	nt
COc1ccc(/C=C2\SC(N3CCCCC3)=NC2=O)cc1OC	0%	5	3%	i	nt	-35%
Nc1ccc2nc(-c3ccccc3)[nH]c2c1	25%	5	-8%	i	?	?
COc1ccc(OC)c(C2C=C(C34CC5CC(CC(C5)C3)C4)NC(=S)N2)c1 (stereo not given)	5%	-2	-10%	i	nt	5%
CC1CCN(C(=O)COC(=O)C2CCN(S(=O)(=O)c3c(Cl)cccc3Cl)CC2)CC1	-1%	-8	-4%	i	?	-10%
CC(C(=O)OCC(=O)Nc1ccccc1OC(F)F)N1C(=O)C2CC=CCC2C1=O (stereo not given)	nt	6	nt	i	1%	?
CCOC(=O)c1c(-c2ccco2)csc1N	0%	-4	3%	-124%*	-1%	1%
CC1=NN(C(N)=S)C(=O)C1N=Nc1c(Br)cc(Br)cc1Br (stereo not given)	-3%	-64*	-10%	i	nt	9%
Cc1ccc(-c2cn3cccnc3n2)cc1NC(=O)c1ccc(Br)o1	5%	6	-1%	i	62%	-33%
CN(C/C=C/c1ccccc1)Cc1cccc2ccccc12	0%	-69*	-13%	i	-1%	nt
O=C(Nc1ccccc1-c1nnc(SCc2ccc(Cl)cc2)o1)c1ccccc1	0%	2	-2%	i	10µM*	0%
COc1ccc(-c2cc(C(F)(F)F)nc(SCCC(=O)Nc3ccc(F)cc3F)n2)cc1	6%	nt	nt	nt	?	nt
O=[N+]([O-])c1cccc(/C=N/Nc2nccnc2Cl)c1	5%	-14	6%	-83%*	0%	31%
O=C(CCS(=O)(=O)c1cc(Br)cc2c1N(C(=O)C1CC1)CC2)N1CCN(c2cccc(Cl)c2)CC1	-1%	-2	nt	nt	-1%	nt
CCOC(=O)c1cnn(-c2nc(-c3ccc(C)cc3)cs2)c1C(F)(F)F	2%	18	18%	i	32µM*	-1%

From PubChem BioAssay
